This passage reports outcome and AC50 results from PubChem BioAssay (EPA / NIEHS).

A short description of experiment [1]: ACEA_AR_agonist_AUC_viability: ACEA Biosciences xCELLigence Real-Time Cell Analysis on Androgen Receptor Agonism for Viability (AID 2283775).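 For AC50: viability read 80 hours after compound addition.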 The essentials:
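22Rv1 cells; impedance growth kinetics; 8-pt 1:4 dilutions from 100 uM top final, ≤0.5% DMSO; n = 2; 80 h read; AUC viability, loss-of-signal vs DMSO.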

Experiment [2] is described as follows: ACEA_AR_antagonist_AUC_viability: ACEA Biosciences xCELLigence Real-Time Cell Analysis on Androgen Receptor Antagonism for Viability (AID 2283776).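 Note: 22Rv1 human prostate cancer cells growing on impedance electrode plates; hits lower the growth signal relative to DMSO meaning cytotoxicity.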 The method in brief:
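Real-time electrical impedance tracks 22Rv1 proliferation after continuous compound exposure (top 100 uM final, 1:4 steps, 8 concentrations). The 80 h area-under-curve serves as the cytotoxicity readout relative to DMSO.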

Experiment [3] is described as follows: ACEA_ER_AUC_viability: ACEA Biosciences xCELLigence Real-Time Cell Analysis on Estrogen Receptor Agonism for Viability (AID 2283782).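 Note: hit means loss of impedance signal meaning reduced cell growth or viability.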 The method in brief: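 Continuous-exposure impedance cell analysis uses T-47D cells in charcoal-stripped serum, eight 1:4 dilutions topping at 100 uM final, biological duplicate. Area under the growth curve at 80 h is fitted against DMSO baseline.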

Experiment [4] in a line: STM_H9_NormalizedViability: Cytotoxicity Assessment at 120 hours in the Stemina devTOX quickPredict H9 human embryonic stem cell (hESC)-based Assay (AID 2283784). The method in brief: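 Viability endpoint: background-corrected CellTiter-Fluor RFU expressed relative to the 0.1% DMSO mean on each plate. Undifferentiated H9 cells were treated with daily re-dosing and media change, and loss of signal was fitted.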

In experiment [5] the target is chicken Estrogen Receptor (ESR1), ESR1 (gene 396099) (UniProt P06212). Nature of the experiment: ATG_chERa_XSP1: Attagene TRANS-FACTORIAL Multi-Species (XSP1) HepG2 Assay for chicken Estrogen Receptor (ESR1) (AID 2283779). The essentials:
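Gain-of-signal reporter transcription, relative to DMSO, was scored in transiently transfected HepG2 cells after a 24 h dose. Fluorescence intensity of amplified, digested reporter cDNA fragments served as the endpoint.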

Experiment [6] addresses Estrogen receptor (Homo sapiens) (UniProt P03372). The experiment is described as follows: ATG_hERa_XSP1: Attagene TRANS-FACTORIAL Multi-Species (XSP1) HepG2 Assay for human Estrogen Receptor (ESR1) (AID 2283780). The method in brief: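 Reporter transcripts from multiplexed GAL4-UAS units driven by NR-Gal4 chimeras in transiently transfected HepG2 were measured by RT-PCR with capillary electrophoresis 24 h post-dose, with 3 nM 6-alpha-fluorotestosterone present; gain-of-signal relative to DMSO.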

Experiment [7] has as its target GAL4 Transcription Factor (Internal Marker), GAL4 (gene 855828) (UniProt P04386). Nature of the experiment: ATG_GAL4_XSP1: Attagene TRANS-FACTORIAL Multi-Species (XSP1) HepG2 Assay for GAL4 Transcription Factor (Internal Marker) (AID 2283789). The essentials:
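This background-control endpoint measures GAL4-driven reporter mRNA via RT-PCR and capillary electrophoresis of labelled fragments. Transiently transfected HepG2 cells were treated 24 h, with 3 nM 6-alpha-fluorotestosterone included, and gain-of-signal was fitted against DMSO.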

Experiment [8] is described as follows: ATG_M_19_XSP1: Attagene TRANS-FACTORIAL Multi-Species (XSP1) HepG2 Assay for M19 Transcription Factor (Internal Marker) (AID 2283798). The essentials: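 Readout is reporter mRNA induction quantified via RT-PCR, 6-FAM labeling, HpaI digestion and capillary electrophoresis, fitted in the positive direction versus DMSO baseline. Transfected HepG2 cells exposed 24 h, medium including 3 nM 6-alpha-fluorotestosterone.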

For experiment [9], the target named is Peroxisome proliferator-activated receptor gamma (Homo sapiens) (UniProt P37231). The experiment is described as follows: ATG_hPPARg_XSP1: Attagene TRANS-FACTORIAL Multi-Species (XSP1) HepG2 Assay for human Peroxisome Proliferator-activated Receptor gamma (PPARg) (AID 2283800). The essentials: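 Reporter mRNA induction, measured by RT-PCR with capillary electrophoresis 24 h after dosing, scored as gain over DMSO. Transfected HepG2 cells express exogenous NR-Gal4 chimeras driving GAL4-UAS reporters; medium includes 3 nM 6-alpha-fluorotestosterone.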
Sequence of Peroxisome proliferator-activated receptor gamma (Homo sapiens) (P37231 whole entry, looked up, the tested form may be a part): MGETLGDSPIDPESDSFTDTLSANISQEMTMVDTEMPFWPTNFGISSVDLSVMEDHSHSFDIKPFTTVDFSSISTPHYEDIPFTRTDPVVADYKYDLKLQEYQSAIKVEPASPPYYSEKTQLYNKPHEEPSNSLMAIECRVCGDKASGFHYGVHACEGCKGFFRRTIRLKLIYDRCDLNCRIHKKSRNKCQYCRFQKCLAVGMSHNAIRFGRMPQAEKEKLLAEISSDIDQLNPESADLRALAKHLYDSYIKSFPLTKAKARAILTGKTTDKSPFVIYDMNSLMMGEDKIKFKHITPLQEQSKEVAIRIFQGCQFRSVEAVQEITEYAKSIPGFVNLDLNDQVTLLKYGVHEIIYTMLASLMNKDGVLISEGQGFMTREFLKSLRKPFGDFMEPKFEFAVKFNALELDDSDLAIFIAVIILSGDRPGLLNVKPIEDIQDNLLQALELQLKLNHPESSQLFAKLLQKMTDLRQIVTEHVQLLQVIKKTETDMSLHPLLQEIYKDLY

Experiment [10] concerns frog Estrogen Receptor (ESR1), gene 398734. The experiment is described as follows: ATG_frER1_XSP1: Attagene TRANS-FACTORIAL Multi-Species (XSP1) HepG2 Assay for frog Estrogen Receptor (ESR1) (AID 2283777). The method in brief:
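After transient transfection and 24 h compound treatment, total RNA from HepG2 cells was reverse-transcribed, amplified, FAM-labeled and resolved by capillary electrophoresis. Signal increases were fitted against DMSO controls.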

In experiment [11] the test system is turtle Estrogen Receptor (ESR1), gene 101933533. Nature of the experiment: ATG_trERa_XSP1: Attagene TRANS-FACTORIAL Multi-Species (XSP1) HepG2 Assay for turtle Estrogen Receptor (ESR1) (AID 2283781). The essentials:
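Cell-based chimeric NR-Gal4 transactivation; HepG2; 24 h dosing; mRNA reporter detected by RT-PCR and capillary electrophoresis fluorescence.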

Experiment [12] addresses AR (gene 367) (UniProt P10275). Nature of the experiment: ACEA_AR_agonist_80hr: ACEA Biosciences xCELLigence Real-Time Cell Analysis on Androgen Receptor Agonism for Proliferation (AID 2283783).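 Note: hits increase impedance growth signal above DMSO baseline.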 The essentials:
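Real-time cell-growth kinetics were recorded by electrode impedance in 22Rv1 cells exposed to test chemicals up to 100 uM final; the 80 h timepoint served as the readout, fitted upward relative to DMSO controls, in biological duplicate.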

Experiment [13] deals with AR (gene 367) (UniProt P10275). Nature of the experiment: ACEA_AR_antagonist_80hr: ACEA Biosciences xCELLigence Real-Time Cell Analysis on Androgen Receptor Antagonism for Proliferation (AID 2283787).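 Note: 22Rv1 human prostate cancer cells with growth followed by electrical impedance; hits lower the impedance growth signal relative to DMSO.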 The essentials: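 Using 22Rv1 cells held in assay medium, we dosed compounds (100 uM maximum final, 1:4 serial, eight points, 0.5% DMSO at top) and recorded cell-electrode impedance; the 80 hr timepoint was analyzed against DMSO.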
Sequence of AR (gene 367) (P10275 whole entry, looked up): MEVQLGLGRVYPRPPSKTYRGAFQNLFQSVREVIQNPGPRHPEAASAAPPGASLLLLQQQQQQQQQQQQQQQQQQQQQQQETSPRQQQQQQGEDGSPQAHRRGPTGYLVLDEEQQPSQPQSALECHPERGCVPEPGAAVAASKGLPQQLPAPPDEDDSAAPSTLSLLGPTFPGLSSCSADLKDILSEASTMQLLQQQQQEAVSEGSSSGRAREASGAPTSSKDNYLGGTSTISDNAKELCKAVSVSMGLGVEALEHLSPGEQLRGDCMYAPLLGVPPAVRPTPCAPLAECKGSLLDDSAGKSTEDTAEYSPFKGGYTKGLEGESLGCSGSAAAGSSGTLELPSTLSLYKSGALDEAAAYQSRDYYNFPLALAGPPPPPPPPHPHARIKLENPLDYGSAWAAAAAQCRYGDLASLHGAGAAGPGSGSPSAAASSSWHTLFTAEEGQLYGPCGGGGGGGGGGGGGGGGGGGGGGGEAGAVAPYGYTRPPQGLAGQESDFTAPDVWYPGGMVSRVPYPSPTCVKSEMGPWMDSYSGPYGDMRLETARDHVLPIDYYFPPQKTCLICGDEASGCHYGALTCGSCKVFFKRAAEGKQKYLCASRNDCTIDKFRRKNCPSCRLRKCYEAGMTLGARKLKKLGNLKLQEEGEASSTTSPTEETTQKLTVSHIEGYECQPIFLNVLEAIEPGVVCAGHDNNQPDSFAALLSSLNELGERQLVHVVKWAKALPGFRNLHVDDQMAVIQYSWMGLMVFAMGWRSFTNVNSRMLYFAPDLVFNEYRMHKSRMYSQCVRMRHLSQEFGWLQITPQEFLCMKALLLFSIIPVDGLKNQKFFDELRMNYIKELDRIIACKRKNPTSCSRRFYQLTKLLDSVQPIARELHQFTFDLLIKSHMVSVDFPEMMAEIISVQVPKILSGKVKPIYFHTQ

A short description of experiment [14]: ATG_M_06_XSP1: Attagene TRANS-FACTORIAL Multi-Species (XSP1) HepG2 Assay for M06 Transcription Factor (Internal Marker) (AID 2283790). The essentials: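 This background-control readout tracks M06 reporter mRNA, measured by RT-PCR and capillary electrophoresis. HepG2 cells transiently carrying the GAL4-UAS reporter panel were dosed for 24 h with 3 nM 6-alpha-fluorotestosterone added for partial AR stimulation; increases were scored relative to DMSO.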

A short description of experiment [15]: ATG_M_61_XSP1: Attagene TRANS-FACTORIAL Multi-Species (XSP1) HepG2 Assay for M61 Transcription Factor (Internal Marker) (AID 2283797). The method in brief:
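Background-control readout: reporter transcripts measured by RT-PCR and capillary electrophoresis 24 h after dosing transiently transfected HepG2 multi-reporter cells, with 3 nM 6-alpha-fluorotestosterone present. Fitted in the positive direction relative to DMSO.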

Experiment [16] has as its system zebrafish Peroxisome Proliferator-activated Receptor gamma (PPARg), gene 557037. Nature of the experiment: ATG_zfPPARg_XSP1: Attagene TRANS-FACTORIAL Multi-Species (XSP1) HepG2 Assay for zebrafish Peroxisome Proliferator-activated Receptor gamma (PPARg) (AID 2283801). The method in brief:
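Trans-activation readout of chimeric zebrafish PPARg–GAL4 in transiently transfected human HepG2 cells, 24 h chemical exposure (medium includes 3 nM 6-alpha-fluorotestosterone). Reporter transcripts measured by RT-PCR and capillary electrophoresis, fitted as gain over DMSO.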

The test system of experiment [17] is turtle Androgen Receptor (AR), gene 101947425. The experiment is described as follows: ATG_trAR_XSP1: Attagene TRANS-FACTORIAL Multi-Species (XSP1) HepG2 Assay for turtle Androgen Receptor (AR) (AID 2283786). The essentials: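 Partial androgen stimulation is provided by 3 nM 6-alpha-fluorotestosterone in a multi-species trans-factorial panel expressing a turtle AR–GAL4 fusion in HepG2. After 24 h, reporter mRNA is measured by RT-PCR and capillary electrophoresis and fitted upward against DMSO.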

A short description of experiment [18]: ATG_M_32_XSP1: Attagene TRANS-FACTORIAL Multi-Species (XSP1) HepG2 Assay for M32 Transcription Factor (Internal Marker) (AID 2283799). The essentials:
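Reporter transcripts from the M32 internal-control unit measured by RT-PCR, FAM labelling, HpaI digestion and capillary electrophoresis after 24 h compound exposure of transfected HepG2, 3 nM 6-alpha-fluorotestosterone included; DMSO baseline, positive-direction fit.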

Structures are written as SMILES. “And” between values parts separate entries of the source, which are not always exact repeats. Equal entries are not always repeated. Records with an inconclusive call do not appear. Some compounds were tested as several samples or in several runs, with calls that do not always agree. The source made the active and inactive calls. Rule for the calls: active = hit-call score of the fitted dose curve at least 0.9, where 1 is the maximum; inconclusive = response in the unintended direction; inactive = score below 0.9.

Sequence of Estrogen receptor (Homo sapiens) (P03372 whole entry, looked up, the tested form may be a part): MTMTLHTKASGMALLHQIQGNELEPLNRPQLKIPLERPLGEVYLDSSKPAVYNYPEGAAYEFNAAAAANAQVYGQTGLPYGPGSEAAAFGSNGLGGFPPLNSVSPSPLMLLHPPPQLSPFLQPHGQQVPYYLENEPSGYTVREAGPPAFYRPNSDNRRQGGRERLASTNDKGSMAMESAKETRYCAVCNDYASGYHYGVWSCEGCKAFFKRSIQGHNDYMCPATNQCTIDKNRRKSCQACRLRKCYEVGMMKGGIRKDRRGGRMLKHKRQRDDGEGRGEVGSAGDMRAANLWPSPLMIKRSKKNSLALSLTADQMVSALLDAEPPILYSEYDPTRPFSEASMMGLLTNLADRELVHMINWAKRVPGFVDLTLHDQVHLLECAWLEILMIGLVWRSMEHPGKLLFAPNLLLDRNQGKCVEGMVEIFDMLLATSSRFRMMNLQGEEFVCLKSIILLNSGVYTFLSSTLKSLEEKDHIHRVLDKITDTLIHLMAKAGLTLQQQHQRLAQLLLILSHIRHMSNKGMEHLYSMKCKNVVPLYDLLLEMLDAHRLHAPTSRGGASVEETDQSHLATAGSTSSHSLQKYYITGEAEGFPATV
Sequence of chicken Estrogen Receptor (ESR1), ESR1 (gene 396099) (P06212 whole entry, looked up, the tested form may be a part): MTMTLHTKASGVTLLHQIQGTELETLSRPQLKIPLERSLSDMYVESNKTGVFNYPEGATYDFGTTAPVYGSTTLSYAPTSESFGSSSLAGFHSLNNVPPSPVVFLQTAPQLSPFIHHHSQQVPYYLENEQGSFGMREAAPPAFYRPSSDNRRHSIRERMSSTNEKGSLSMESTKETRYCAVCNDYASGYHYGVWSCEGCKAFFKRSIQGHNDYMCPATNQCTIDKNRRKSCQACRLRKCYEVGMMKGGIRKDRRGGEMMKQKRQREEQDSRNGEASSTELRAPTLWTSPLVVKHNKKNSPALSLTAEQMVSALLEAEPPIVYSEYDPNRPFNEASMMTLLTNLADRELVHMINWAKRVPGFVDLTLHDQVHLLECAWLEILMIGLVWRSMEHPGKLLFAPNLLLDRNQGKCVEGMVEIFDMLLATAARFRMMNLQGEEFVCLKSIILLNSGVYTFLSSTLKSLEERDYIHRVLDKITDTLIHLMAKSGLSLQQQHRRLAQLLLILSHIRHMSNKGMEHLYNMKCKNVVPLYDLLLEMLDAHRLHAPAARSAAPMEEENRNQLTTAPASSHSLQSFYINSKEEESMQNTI
Sequence of GAL4 Transcription Factor (Internal Marker), GAL4 (gene 855828) (P04386 whole entry, looked up, the tested form may be a part): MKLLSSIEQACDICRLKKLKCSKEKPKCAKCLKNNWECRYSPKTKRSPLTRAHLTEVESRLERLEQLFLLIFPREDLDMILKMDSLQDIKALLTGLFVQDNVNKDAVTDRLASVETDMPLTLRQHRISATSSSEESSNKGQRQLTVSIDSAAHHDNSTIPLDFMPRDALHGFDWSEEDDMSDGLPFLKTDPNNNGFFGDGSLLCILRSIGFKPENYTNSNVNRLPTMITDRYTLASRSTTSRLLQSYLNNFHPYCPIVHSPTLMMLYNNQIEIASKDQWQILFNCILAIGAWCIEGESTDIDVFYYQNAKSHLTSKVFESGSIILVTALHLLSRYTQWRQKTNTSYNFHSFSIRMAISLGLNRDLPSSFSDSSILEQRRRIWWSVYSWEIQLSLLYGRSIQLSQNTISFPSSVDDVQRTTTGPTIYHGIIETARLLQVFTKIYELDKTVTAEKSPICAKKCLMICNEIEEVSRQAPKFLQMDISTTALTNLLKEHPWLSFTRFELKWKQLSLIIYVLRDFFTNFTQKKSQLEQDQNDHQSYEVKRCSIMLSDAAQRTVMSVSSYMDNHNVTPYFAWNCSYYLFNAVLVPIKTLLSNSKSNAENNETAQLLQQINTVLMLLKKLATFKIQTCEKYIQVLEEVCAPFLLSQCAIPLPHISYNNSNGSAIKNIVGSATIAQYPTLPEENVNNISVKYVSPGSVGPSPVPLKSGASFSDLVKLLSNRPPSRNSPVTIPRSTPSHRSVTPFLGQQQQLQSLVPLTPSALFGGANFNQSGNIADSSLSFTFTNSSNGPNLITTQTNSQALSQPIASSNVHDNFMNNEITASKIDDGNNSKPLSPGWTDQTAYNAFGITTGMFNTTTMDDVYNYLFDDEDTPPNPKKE

Usually AC50 stands for the midpoint of the concentration-response curve, whichever way the signal moves. Turning to `O=C(O)C(F)(F)C(F)(F)C(F)(F)C(F)(F)C(F)(F)C(F)(F)C(F)(F)F`, the call in experiment [1], in [2], in [3] and in experiment [4] was inactive. Moreover, in experiment [2], the AC50 was 37.7 µM (active).

Consider `CCOCN(C(=O)CCl)c1c(C)cccc1CC`, for which the concentration at half-maximal activity (AC50) in experiment [1] is 50 µM (active); in [2], 40.9 µM (active); in experiment [3], 79.5 µM (active); in experiment [9] it was 0.727 µM (active). In addition, the outcome in experiment [5], in experiment [6], in [4], in experiment [7] and in experiment [8] was inactive.

Consider `CCCN(CCC)c1c([N+](=O)[O-])cc(C(F)(F)F)cc1[N+](=O)[O-]`, for which the AC50 is 80.7 µM (active) in [1]; 50 µM (active) in [2]; 7.74 µM (active) in [10]; 27.2 µM (active) in [5]; 27.9 µM (active) in [11]; 62.7 µM (active) with AR (gene 367) [13]. Besides, the half-maximal activity concentration (AC50) in experiment [9] was 27.1 µM (active). The call (in [6]; with AR (gene 367) [12]; in [14]; in experiment [15]; in [16]) was inactive.

Consider `O=C(O)COc1ccc(Cl)cc1Cl`, for which the outcome in experiment [1], in [2] and in [3] was inactive.

Consider `O=S(=O)(O)C(F)(F)C(F)(F)C(F)(F)C(F)(F)C(F)(F)C(F)(F)C(F)(F)C(F)(F)F`, for which the AC50 in experiment [1] was 50 µM (active); in experiment [2] it was 31.4 µM (active) and 67.5 µM (active); in experiment [10] it was 84 µM (active); in experiment [3], 80 µM (active); in experiment [17], 130 µM (active). Also, the molecule was called inactive in experiment [1], in [3], in [4], in experiment [8] and in [18].

Turning to `CC(C)(C)C(O)/C(=C\c1ccc(Cl)cc1Cl)n1cncn1` (stereo not given), the values for the half-maximal activity concentration (AC50) in [2], in experiment [3] and in experiment [4] were 20.3 µM (active), 81.1 µM (active) and 79.1 µM (active), respectively.

Regarding `O=C(Nc1ccccc1)Nc1cnns1`, the results for the AC50 in experiment [1] and in experiment [2] were 28.6 µM (active) and 50 µM (active), respectively. Besides, the molecule was classed as inactive in experiment [3] and in experiment [4].

With `O=C(O)CCCOc1ccc(Cl)cc1Cl`, the molecule was called inactive (in experiment [1]; in experiment [2]; in experiment [3]; with AR (gene 367) [13]).

In the case of `C#CCN1C(=O)COc2cc(F)c(N3C(=O)C4=C(CCCC4)C3=O)cc21`, the AC50 was 50 µM (active) in [1], 50 µM (active) in experiment [2], 75.5 µM (active) in experiment [4] and 64.5 µM (active) with AR (gene 367) [13]. Further, the outcome in the experiment with AR (gene 367) [12] was inactive.
